From PubChem BioAssay (NCATS) come the findings set out here.

A short description of this test: qHTS drug screen for cell cycle checkpoint inhibitors in PARPi-resistant BRCA-mutant ovarian cancer cell lines. (AID 1963452). To be noted: PEO1/OlaR viability, CellTiter-Glo luminescence, 96 h; for Z-AUC: stronger effect = lower value. An excerpt: Women's Malignancies Branch, Center for Cancer Research (CCR),
National Cancer Institute (NCI), National Institutes of Health (NIH), Bethesda, MD
Poly (ADP-ribose) polymerase inhibitors (PARPis) have changed the treatment paradigm in breast cancer gene (BRCA) - mutant high-grade serous ovarian carcinoma (HGSC). However, most patients eventually develop resistance to PARPis, highlighting an unmet need for improved therapeutic strategies. Using high-throughput drug screens, we identified ataxia telangiectasia and rad3-related protein/checkpoint kinase 1 (CHK1) pathway inhibitors as cytotoxic and further validated the activity of the CHK1 inhibitor (CHK1i) prexasertib in PARPi-sensitive and -resistant BRCA-mutant HGSC cells and xenograft mouse models. CHK1i monotherapy induced DNA damage, apoptosis, and tumor size reduction. We then conducted a phase 2 study (NCT02203513) of prexasertib in patients with BRCA-mutant HGSC. The treatment was well tolerated but yielded an objective response rate of 6% (1 of 17; one partial response) in patients with previous PARPi treatment. […] BRCA reversion mutation in previously PARPi-treated BRCA-mutant patients was not associated with resistance to CHK1i.
Among others, 1082 oncology drugs, both approved and investigational, were prioritized based on their status in clinical trial development. […] Drugs with average Z-AUC values less than -1.0 in all three cell lines were classified as "hits" resulting in 151 oncology drug hits. The screen also confirmed cross-resistance between olaparib and other PARPis (rucaparib, niraparib, and talazoparib) in PARPi-resistant PEO1/OlaR and PEO4.
[1] G. L. Lin, K. M. Wilson, M. Ceribelli, B. Z. Stanton, P. J. Woo, S. Kreimer, E. Y. Qin, X. Zhang, J. Lennon, S. Nagaraja, P. J. Morris, M. Quezada, S. M. Gillespie, D. Y. Duveau, A. M. Michalowski, P. Shinn, R. Guha, M. Ferrer, C. Klumpp-Thomas, S. Michael, C. McKnight, P. Minhas, Z. Itkin, E. H. Raabe, L. Chen, R. Ghanem, A. C. Geraghty, L. Ni, K. I. Andreasson, N. A. Vitanza, K. E.Warren, C. J. Thomas, M. Monje, Therapeutic strategies for diffuse midline glioma from high-throughput combination drug screening. Sci. Transl. Med. 11, (2019).
[2] T. M. Yamamoto, A. McMellen, Z. L. Watson, J. Aguilera, R. Ferguson, E. Nurmemmedov, T. Thakar, G. L. Moldovan, H. Kim, D. M. Cittelly, A. M. Joglar, E. P. Brennecke, H. Wilson, K. Behbakht, M. J. Sikora, B. G. Bitler, Activation of Wnt signaling promotes olaparib resistant ovarian cancer. Mol. Carcinog. 58, 1770 - 1782 (2019).
PROTOCOL TABLE (as described by Inglese J, Shamu CE and Guy RK. 2007)
SEQUENCE No. (e.g., 1, 2, 3, etc.); […] (e.g., Cells, Incubation, Reagent, etc.); VALUE; DESCRIPTION.
1; Compounds; 20nL; 1536-well white tissue culture-treated plates.
2; Cells; 5 uL; PEO1, PEO4, and PEO1/OlaR cells at 600 cells per well.
3; Incubation; 96 hr; 37C, 95% humidity, 5% CO2.
4; Reagent; 3 uL; CellTiter-Glo (Promega).
5; Incubation; 15 min; room temperature.
6; Detection; Luminescence, PHERAstar (BMG Labtech) plate reader.
NOTES (numbers refer to Sequence numbers above)
1. MIPE 5.0 compounds were acoustically dispensed by Echo Acoustic Liquid Handler (Beckman Coulter Life Sciences). Each compound was plated at an 11-point concentration range with 1:3 dilution. Bortezomib, a proteasome inhibitor (final concentration, 20 uM), was used as a positive.
2. PEO1, PEO4, and PEO1/OlaR were trypsinized and dispensed in 5 uLof growth medium using a Multidrop Combi dispenser at a density of 600 cells per well to allow compounds to be present during the exponential growth phase.
3. Plates were incubated for 96 hours at standard incubator conditions and covered by a stainless steel gasketed lid to prevent evaporation.
4. Three microliters of CellTiter-Glo (Promega) were added to each well.
5. Plates were incubated at room temperature for 15 min with a stainless-steel lid in place.
6. Luminescence readings were taken using PHERAstar (BMG Labtech). […]
On the technique in general: In qHTS, concentration-response curves come from the screen itself.

Setting [1] is: measured here: PEO1 parental Z-AUC.

Calls of active or inactive are those of the source. The call rests on the fitted dose curve.
Potency means the concentration at half of the fitted maximal effect.

Regarding `CCNC(=O)C#Cc1ccc2c(C(=Nc3ccc(CN(C)C)cc3)c3ccccc3)c(O)[nH]c2c1`, the Potency was 535 nM (active). Besides, the Z-AUC under setting [1] is -2.66. Moreover, the Z-AUC (measured here: PEO4 Z-AUC) is -2.58.

As for `OC(c1ccc(-c2ccc(CN3CCN(Cc4ccncc4)CC3)cc2)c(F)c1)(C(F)(F)F)C(F)(F)F`, the Z-AUC was -1.4 (inactive). Further, under setting [1], the Z-AUC is -0.566. For the setting “measured here: PEO4 Z-AUC”, the Z-AUC is -0.000497.

Consider `Cc1c(F)ccc(C(=O)Nc2cc([N+](=O)[O-])ccc2N2CCN(C)CC2)c1Cl`, for which the Z-AUC is 0.532 (inactive). The Z-AUC under setting [1] stood at 0.409. Further, under “measured here: PEO4 Z-AUC”, the Z-AUC was -0.0381.

In the case of `Nc1nccc(-c2c(-c3ccc(F)cc3)ncn2C2CCCCC2)n1`, the Z-AUC was -0.78 (inactive). Further, under setting [1], the Z-AUC turned out to be 1.09. For the same compound, the Z-AUC (measured here: PEO4 Z-AUC) was determined as 0.204.

With `O=C(NCCCNC(=O)c1ccc[nH]c1=O)c1cc(-c2ccccc2)on1`, the Z-AUC is 0.194 (inactive). Also, the Z-AUC under setting [1] was 0.0234. For the setting “measured here: PEO4 Z-AUC”, the Z-AUC is -0.178.

Regarding `CN1CC[C@@H](c2c(O)cc(O)c3c(=O)cc(-c4ccc(C(F)(F)F)cc4Cl)oc23)[C@@H]1CO`, the Z-AUC was -0.123 (inactive). Besides, under setting [1], the Z-AUC was 0.298. Besides, the Z-AUC (measured here: PEO4 Z-AUC) turned out to be 0.604.

With `COc1cc(N2CCC(N)CC2)ccc1Nc1ncc(Cl)c(-c2c[nH]c3ccccc23)n1`, the Z-AUC was -1.17 (inactive). The Z-AUC under setting [1] was -1.5. For the same compound, the Z-AUC (measured here: PEO4 Z-AUC) was -2.07.

Take `Cc1cccc(-c2[nH]ncc2-c2ccc(F)c(-c3cnn(CCO)c3)c2)n1`: the Z-AUC was 0.705 (inactive). For the same compound, the Z-AUC under setting [1] was 0.508. For the same compound, the Z-AUC (measured here: PEO4 Z-AUC) worked out at 1.13.

Turning to `COCCNCc1ccc(-c2cc3nccc(Oc4ccc(NC(=O)C5(C(=O)Nc6ccc(F)cc6)CC5)cc4F)c3s2)nc1`, the Z-AUC was -0.956 (inactive). The Z-AUC under setting [1] was -0.642. Moreover, the Z-AUC (measured here: PEO4 Z-AUC) is -0.561.

With `COc1ccc(-c2c(C)nn3c(NCCN4CCOCC4)cc(C)nc23)cc1OC`, the Z-AUC was 0.717 (inactive). The Z-AUC under setting [1] worked out at 0.787. Further, the Z-AUC (measured here: PEO4 Z-AUC) was determined as 0.395.

Regarding `CCn1c(=O)c(-c2ccc(Cl)cc2Cl)cc2cnc(Nc3ccc(N4CCNCC4)c(F)c3)nc21`, the Z-AUC was -0.749 (inactive). Also, the Z-AUC under setting [1] is -0.47. Further, for the setting “measured here: PEO4 Z-AUC”, the Z-AUC is -0.502.

In the case of `Cc1cc(C(=O)Nc2cc(Nc3ccc4c(/C=C/c5ccccn5)n[nH]c4c3)ccc2F)n(C)n1`, the Z-AUC is -1.04 (inactive). In addition, the Z-AUC under setting [1] was -0.196. In addition, for the setting “measured here: PEO4 Z-AUC”, the Z-AUC was -0.912.

As for `CS(=O)(=O)c1ccc(Oc2cc(F)cc(C#N)c2)c2c1[C@H](O)C(F)(F)C2`, the Z-AUC was 1.42 (inactive). Further, the Z-AUC under setting [1] was determined as 1.01. Where the note is “measured here: PEO4 Z-AUC”, the Z-AUC was determined as 0.7.

As for `NC(=O)c1ccccc1Nc1ccnc(Nc2cccc(O)c2)n1`, the Z-AUC is -1.9 (inactive). For the same compound, under setting [1], the Z-AUC was -1.44. Further, the Z-AUC (measured here: PEO4 Z-AUC) was -1.66.
